Inconclusive results are not listed. The source made the active and inactive calls. Calls come from the whole dose curve; as a rule, active = well fitted inhibition curve with a large enough effect; inconclusive = small, poorly fitted or top-dose-only effect; inactive = no such curve, though single readings can be large or run the other way.
Potency is the fitted concentration of half-maximal effect.

A short description of the test: qHTS assay for measurement of the activity of small molecule inhibitors on Zika virus induced Caspase-3 activity in human iPSC derived neural progenitor cells (hNPCs) (AID 1224857). For activity change, negative = inhibition: % of control where 0% means no effect. Note: nearly all actives have a fitted effect of over 65% in size. The settings on record: hNPCs ZIKV-induced caspase-3/7, Caspase-Glo luminescence, 6 h; series mostly up to 45.7 µM; activity change, negative = inhibition: at the top concentration. The procedure, abridged: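 Pretreat hNPCs with compound 1 h; infect ZIKV 2 FFU/cell; 6 h 37 C, 5% CO2; Caspase-Glo 3/7, 30 min RT; luminescence; normalize to no-virus and virus-only wells.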
On to `O=[N+]([O-])c1ccc(CSc2ncnc3c2ncn3[C@@H]2O[C@H](CO)C(O)[C@H]2O)cc1` (some centres not stated), for which the “activity change, negative = inhibition” value was 9.65% (inactive).

Consider `N=C(N)N`, for which the “activity change, negative = inhibition” value was -24.5% (inactive).

In the case of `CCNC(=O)[C@H]1O[C@@H](n2cnc3c(N)nc(NCCc4ccc(CCC(=O)O)cc4)nc32)[C@H](O)C1O` (some centres not stated), the “activity change, negative = inhibition” value was 2.68% (inactive).

Regarding `CC(C)NC[C@@H](O)c1ccc(O)c(O)c1`, the “activity change, negative = inhibition” value was -18.8% (inactive).

On to `CS(=O)(=O)c1ccc(-n2nc(C(F)(F)F)cc2-c2ccc(F)cc2)cc1`, for which the “activity change, negative = inhibition” value was -2.06% (inactive).

As to `C=C/C(C)=C/[C@@]1(C)SC(=O)C(C)=C1O`, the “activity change, negative = inhibition” value is 11.9% (inactive).

For the molecule `Cc1c(N)c(=O)n(-c2ccccc2)n1C`, the “activity change, negative = inhibition” value was -9.65% (inactive).

As to `O=C1NC(=O)c2c1c(-c1ccccc1)cc1[nH]c3ccc(O)cc3c21`, the “activity change, negative = inhibition” value was 82.8% (inactive).

Regarding `C[N+](C)(C)CCOP(=O)(O)OP(=O)([O-])OC[C@H]1O[C@@H](n2ccc(N)nc2=O)[C@H](O)C1O` (some centres not stated), the “activity change, negative = inhibition” value is 3.88% (inactive).

Turning to `CC[C@H]1OC(=O)[C@H](C)[C@@H](O[C@H]2C[C@@](C)(OC)[C@@H](O)[C@H](C)O2)[C@H](C)[C@@H](O[C@@H]2O[C@H](C)C[C@H](NC)[C@H]2O)[C@](C)(O)C[C@@H](C)CN(C)[C@H](C)[C@@H](O)[C@]1(C)O`, the “activity change, negative = inhibition” value is 3.6% (inactive).

Turning to `CCCCCCCCCCCCCCCCCCN(CCCCCCCCCCCCCCCCCC)CCCN(CCO)CCO`, the “activity change, negative = inhibition” value is 1.03% (inactive).

Regarding `CNC(=O)[C@H]1O[C@@H](n2cnc3c(NCc4cccc(I)c4)ncnc32)[C@H](O)C1O` (some centres not stated), the “activity change, negative = inhibition” value is 33% (inactive).

Consider `CCCC(CCC)C(=O)OC1CC2CCC(C1)[N+]2(C)C` (configuration not stated), for which the “activity change, negative = inhibition” value was -13.8% (inactive).

Turning to `O=C(CCSCc1ccco1)NNC(=O)N1Cc2ccccc2Oc2ccc(Cl)cc21`, the “activity change, negative = inhibition” value was -24.9% (inactive).

Turning to `COc1ccccc1CN[C@@H]1CCCN[C@@H]1c1ccccc1`, the “activity change, negative = inhibition” value is 11.7% (inactive).

On to `O=C(O)c1cc([N+](=O)[O-])ccc1NCCCc1ccccc1`, for which the Potency is 10 µM (active).

As to `N[C@H](CCCP(=O)(O)O)C(=O)O`, the “activity change, negative = inhibition” value is 4.55% (inactive).

Take `O=C1NCc2c1c1c3ccccc3[nH]c1c1[nH]c3ccccc3c21`: the “activity change, negative = inhibition” value is 91.1% (inactive).

On to `Nc1nc2ccc(Cl)cc2n2c(-c3ccccc3)nnc12`, for which the “activity change, negative = inhibition” value was -11.1% (inactive).

For `CC[C@H]1OC(=O)[C@H](C)C(O[C@H]2C[C@@](C)(OC)[C@@H](O)[C@H](C)O2)[C@H](C)[C@@H](OC2O[C@H](C)C[C@H](N(C)C)[C@H]2O)[C@](C)(O)C[C@@H](C)CN(C)[C@H](C)[C@@H](O)[C@]1(C)O` (some centres not stated), the “activity change, negative = inhibition” value was -1.92% (inactive).

On to `O=C(Nc1cccc(C(=O)Nc2ccc(S(=O)(=O)O)c3cc(S(=O)(=O)O)cc(S(=O)(=O)O)c23)c1)Nc1cccc(C(=O)Nc2ccc(S(=O)(=O)O)c3cc(S(=O)(=O)O)cc(S(=O)(=O)O)c23)c1`, for which the “activity change, negative = inhibition” value was -11.8% (inactive).

As for `O=c1cc(-c2ccccc2)oc2c(O)c(O)ccc12`, the “activity change, negative = inhibition” value is 18.8% (inactive).

For `COc1ccc(C(=O)/C(Cc2cc(OC)c(OC)c(OC)c2)=C(\C(=O)O)c2ccc3c(c2)OCO3)cc1`, the “activity change, negative = inhibition” value is 14.3% (inactive).

Consider `COc1ccc(Br)cc1S(=O)(=O)NC(=O)/C=C/c1ccccc1Cc1ccc2ccccc2c1`, for which the “activity change, negative = inhibition” value is -18.5% (inactive).

With `CN[C@H](CC(C)C)C(=O)N[C@H]1C(=O)N[C@@H](CC(N)=O)C(=O)N[C@H]2C(=O)N[C@H]3C(=O)N[C@H](C(=O)N[C@H](C(=O)O)c4cc(O)cc(O)c4-c4cc3ccc4O)[C@H](O)c3ccc(c(Cl)c3)Oc3cc2cc(c3O[C@@H]2O[C@H](CO)[C@@H](O)[C@H](O)[C@H]2O[C@H]2C[C@](C)(N)[C@H](O)[C@H](C)O2)Oc2ccc(cc2Cl)[C@H]1O`, the “activity change, negative = inhibition” value was -2.38% (inactive).

For `CO[C@H]1O[C@@H]2O[C@]3(C)CC[C@@H]4[C@@H](C)CC[C@H]([C@H]1C)[C@]24OO3`, the “activity change, negative = inhibition” value was -10% (inactive).

Take `CC1(C)S[C@@H]2[C@H](NC(=O)[C@H](N)c3ccccc3)C(=O)N2[C@H]1C(=O)O`: the “activity change, negative = inhibition” value was -10.1% (inactive).

Regarding `NCC1OC(OC2C(O)[C@@H](OC3C(O)C(N)CC(N)C3OC3OC(CO)C(O)C(O)C3N)O[C@@H]2CO)C(N)C(O)C1O` (some centres not stated), the “activity change, negative = inhibition” value is -3.91% (inactive).

For `Nc1nc2ccc([N+](=O)[O-])cc2s1`, the Potency was 10 µM (active).

For `COc1ccc(/C=C2\COc3ccc(C)cc3C2=O)cc1O`, the “activity change, negative = inhibition” value was 22.2% (inactive).

Consider `N=c1ccn2c(n1)O[C@H]1C(O)[C@@H](CO)O[C@H]12` (some centres not stated), for which the “activity change, negative = inhibition” value was 24.2% (inactive).

Regarding `Nc1nc(OCC2CCCCC2)c2[nH]cnc2n1`, the “activity change, negative = inhibition” value was -0.371% (inactive).

Regarding `CNC(=O)[C@H]1O[C@@H](n2cnc3c(NCc4ccc(N)cc4)ncnc32)[C@H](O)C1O` (some centres not stated), the “activity change, negative = inhibition” value is -7.82% (inactive).

Turning to `CC[C@@H](C)[C@H]1O[C@]2(CC[C@@H]1C)C[C@@H]1C[C@@H](C/C=C(\C)[C@@H](O[C@H]3C[C@H](OC)[C@@H](O[C@H]4C[C@H](OC)[C@@H](O)[C@H](C)O4)[C@H](C)O3)[C@@H](C)/C=C/C=C3\CO[C@@H]4[C@H](O)C(C)=C[C@@H](C(=O)O1)[C@]34O)O2`, the “activity change, negative = inhibition” value is 335% (inactive).

As for `CCCCN(CC)c1nc(C)nc2c1c(C)cn2-c1c(C)cc(C)cc1C`, the “activity change, negative = inhibition” value is 78.9% (inactive).

With `O=C(Nc1ccc2c(c1)CCN(Cc1ncn[nH]1)C2)c1ccccc1-c1ccc(C(F)(F)F)cc1`, the “activity change, negative = inhibition” value is 19.5% (inactive).

With `CCN(CC)CCCCNc1ncc2cc(-c3c(Cl)cccc3Cl)c(NC(=O)NC(C)(C)C)nc2n1`, the “activity change, negative = inhibition” value is 2.1% (inactive).
